This is an account of results in PubChem BioAssay AID2642 (Johns Hopkins Ion Channel Center, 2010).

Hit rate of the full screen: of about 310,000 compounds, about 3,900 (1.3%) were called active.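 How the source made its calls: active means compounds whose thallium flux B-score, printed positive for inhibition, exceeds three library SD while starting fluorescence stays within three; inactive means the rest.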 Many of the other results were omitted from the sample, so actives are more common in it than they were.

The target of the assay is Potassium voltage-gated channel subfamily KQT member 1 (Homo sapiens) (UniProt P51787). Put plainly: KCNQ1 potassium current blockers – cell-based, thallium flux, high-throughput, primary screen (AID 2642).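 Further: channel opened by potassium depolarization with thallium stimulus after 20 min compound exposure.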 To be noted: CHO-K1 KCNQ1, FluxOR thallium flux fluorescence, at 10 µM; stronger effect = higher value.
Sequence of Potassium voltage-gated channel subfamily KQT member 1 (Homo sapiens) (P51787 whole entry, looked up): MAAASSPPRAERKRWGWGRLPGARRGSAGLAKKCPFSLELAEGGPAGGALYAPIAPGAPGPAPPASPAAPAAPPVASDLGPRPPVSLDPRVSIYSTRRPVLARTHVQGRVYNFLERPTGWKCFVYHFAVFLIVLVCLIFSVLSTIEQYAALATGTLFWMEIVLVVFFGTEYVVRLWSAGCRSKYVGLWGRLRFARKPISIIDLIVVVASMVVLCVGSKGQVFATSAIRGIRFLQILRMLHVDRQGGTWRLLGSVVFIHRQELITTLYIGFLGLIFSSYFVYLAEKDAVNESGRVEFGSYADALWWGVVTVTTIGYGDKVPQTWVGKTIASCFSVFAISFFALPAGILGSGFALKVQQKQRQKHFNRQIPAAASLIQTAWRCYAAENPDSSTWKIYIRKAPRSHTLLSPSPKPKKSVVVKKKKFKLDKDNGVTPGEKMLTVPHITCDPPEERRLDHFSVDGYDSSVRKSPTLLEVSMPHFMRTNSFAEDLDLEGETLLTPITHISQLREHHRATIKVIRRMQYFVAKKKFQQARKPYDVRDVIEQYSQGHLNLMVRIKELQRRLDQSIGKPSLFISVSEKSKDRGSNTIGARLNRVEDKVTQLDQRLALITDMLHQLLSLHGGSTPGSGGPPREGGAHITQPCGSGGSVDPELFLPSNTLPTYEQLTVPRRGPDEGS
Regarding `CCCc1nc(NCc2ccc3c(c2)OCO3)c2nnn(Cc3ccccc3Cl)c2n1`, the B-score entry is “inactive”.
To `CC(OC(=O)CN1C(=O)COc2ccccc21)C(=O)NCc1ccc(F)cc1` (configuration not stated) belongs “inactive”; to `CCN1/C(=C\c2ccc3ccccc3[n+]2CC)Sc2cc(C)ccc21`, 15 (active); to `COc1ccc(CC(NC(C)=O)C(=O)NC2CCN(C(=O)c3ccc(Cl)cc3)CC2)cc1` (configuration not stated), “inactive”.
To `Cc1ccccc1OCC(=O)Nc1ccc2c(c1)ncn2C` belongs “inactive”.
Then `CCCCOC(=O)Nc1nnc(CC(=O)NCc2ccccc2)s1`, with “inactive”.
In the case of `Cn1nc(-c2ccc(Cl)cc2)c2cc(C(=O)NCc3ccco3)sc21`, the B-score was 6 (active).
Turning to `O=C(NCc1ccccc1Cl)C1CCN(S(=O)(=O)N2CCOCC2)CC1`, the B-score result is “inactive”.
To `Cc1nc(N2CCC(C)CC2)c2c(C)c(C(=O)Nc3cc(F)ccc3C)sc2n1` belongs “inactive”; to `NS(=O)(=O)c1cc(C(=O)NCCOc2ccccc2)c(Cl)cc1Cl`, “inactive”; to `c1ccc2c(NCC3CCCO3)nc(-c3ccncc3)nc2c1` (configuration not stated), “inactive”.
To `O=C(CSc1ccc(-c2cccs2)nn1)Nc1ccccc1F` belongs “inactive”; to `OCC1(Cc2ccccc2C(F)(F)F)CCN(Cc2cccc3cnccc23)CC1`, “inactive”; to `COc1ccc(N2CCN(C(=O)Cn3cnc4sc(C)c(S(=O)(=O)N5CCOCC5)c4c3=O)CC2)cc1`, “inactive”.
Then `Cc1ccccc1NS(=O)(=O)CCCCC(Cl)(Cl)Cl`, with “inactive”; and `COc1cccc(C(O)c2nc3ccccc3n2C)c1` (configuration not stated), with “inactive”.
Take `CCNS(=O)(=O)c1ccc(NC(=O)Nc2cccc(C(F)(F)F)c2)cc1`: the B-score result is “inactive”.
Then `O=C(Nc1cccc(Cl)c1)Nc1ccccc1NS(=O)(=O)c1cccs1`, with 14 (active).
Then `CCc1ccc(N(CC(=O)Nc2sc3c(c2C(=O)OC)CCCC3)S(C)(=O)=O)cc1`, with “inactive”; and `CCOC(=O)C1(CCOc2ccccc2)CCN(Cc2ccc(C#CCCO)cc2)CC1`, with “inactive”.
For `COc1ccc(-c2ccc(Nc3ccc(S(=O)(=O)N4CCCC4)cc3)nn2)cc1OC`, the B-score result is “inactive”.
To `CC1=C(C(N)=O)C(c2sccc2C)n2nnnc2N1` (configuration not stated) belongs “inactive”.
Regarding `Cc1occc(=O)c1OCc1ccc(F)cc1`, the B-score result is “inactive”.
Consider `CCOC(=O)C1CCN(Cc2coc3ccc(Cl)cc3c2=O)CC1`, for which the B-score entry was “inactive”.
As to `CCOC(=O)c1ccc(NC(=O)CCn2c(=O)oc3ccccc32)cc1`, the B-score entry is “inactive”.
To `COc1ccc(OC)c2[nH]c(=O)c(CCNC(=O)C(=O)c3c[nH]c4ccccc34)cc12` belongs “inactive”; to `O=C1CCCN1CCCNC(=S)Nc1ccc(F)c(Cl)c1`, 7 (active); to `CCCCOc1ccc(C(=O)NN2CCN(C)CC2)cc1`, “inactive”.
Then `COc1ccc2[nH]c3c(=O)n(Cc4ccco4)cnc3c2c1`, with “inactive”; and `COc1ccc(-c2c(C#Cc3ccccc3)c3ccccc3n2C)cc1`, with “inactive”; and `Cc1ccccc1NC(=O)CSc1ccc2nnc(-c3ccccn3)n2n1`, with “inactive”.
Then `CCOC(=O)c1cnc(SC)nc1Sc1ccc(Cl)cc1Cl`, with 6 (active); and `Cc1cc(C)cc(OCC(=O)Nc2ccc(S(=O)(=O)Nc3ccccn3)cc2)c1`, with “inactive”.
Regarding `O=C(CC(NCCN1CCOCC1)C(=O)O)Nc1cccc(Cl)c1` (configuration not stated), the B-score entry is “inactive”.
Then `CC(Nc1ccccc1)c1cccnc1` (configuration not stated), with “inactive”; and `CC[n+]1cc(C)ccc1/C=C/c1ccc(N(C)C)cc1`, with 14 (active).
As to `N#Cc1cccc(CN2CCC(=O)N(CCO)CC2)c1`, the B-score result is “inactive”.
On to `CCOC(=O)C1CCCN(C(=O)CN(c2ccc(OC)cc2)S(=O)(=O)c2c(C)noc2C)C1` (configuration not stated), for which the B-score entry is “inactive”.
Then `O=C(Nc1cccnc1)c1cc2cc(Br)ccc2oc1=O`, with “inactive”; and `N#Cc1c(-c2ccccc2)nc(SCc2cccc(C(F)(F)F)c2)[nH]c1=O`, with 8 (active); and `COc1ccc(C2NC(=O)C(=O)/C2=C(\O)c2ccc(Cl)cc2)cc1OC` (configuration not stated), with “inactive”.
To `CCOC(=O)c1nc(C)n(-c2ccc(Cl)cc2Cl)n1` belongs “inactive”; to `O=C(NCC(F)(F)F)Nc1nnc(C(F)(F)F)s1`, 6 (active).
To `CC(C)(C)NC(=O)CN(Cc1cccs1)C(=O)CNS(=O)(=O)c1ccccc1` belongs “inactive”; to `CN1CCN(C(CNS(=O)(=O)c2cccs2)c2cccnc2)CC1` (configuration not stated), “inactive”; to `COC(=O)c1ccccc1NC(=S)NC(=O)c1ccccc1F`, “inactive”.
With `CCc1nc(N2CCN(C(C)=O)CC2)c2c3c(sc2n1)CCCC3`, the B-score result is “inactive”.
Then `Cc1cnc(C(=O)OCC(=O)NCCCc2ccccc2)cn1`, with “inactive”; and `COc1ccc(C2=NOC(Cn3nc(C(=O)NCc4ccc5c(c4)OCO5)cc3-c3ccccc3)C2)cc1` (configuration not stated), with “inactive”; and `O=C(Nc1ccc2ccccc2c1)Nc1ccc2snnc2c1`, with 8 (active).
Turning to `O=C(CNS(=O)(=O)c1ccccc1)NCC(=O)OCc1ccccc1F`, the B-score result is “inactive”.
Then `CCCCN(CC)CCNC(=O)CCNC(=O)Cn1ccc2ccccc2c1=O`, with “inactive”; and `Clc1ccc2nc(CSc3ccccc3)cn2c1`, with “inactive”.
With `COc1cc(C(C(=O)NC2CCCC2)N(Cc2ccccc2)C(=O)c2snc(C(N)=O)c2N)ccc1O` (configuration not stated), the B-score result is “inactive”.
Regarding `CCOC(=O)c1cccc(NC(=O)C2CCCN(S(=O)(=O)c3cnc[nH]3)C2)c1` (configuration not stated), the B-score result was “inactive”.
As for `Cc1cc(=O)oc2cc(OCC(=O)N3CCN(c4ccc(F)cc4)CC3)c(Cl)cc12`, the B-score entry is “inactive”.
Consider `COC(=O)c1cc(NC(=O)c2cc(C(C)(C)C)nn2Cc2cccc(C)c2)ccc1N1CCOCC1`, for which the B-score was 6 (active).
Then `S=C(NN=C1CCN(Cc2ccccc2)CC1)NC1CCCCC1`, with “inactive”; and `Cc1nn(CC(=O)NCC2CCCO2)c(=O)c2cc3ccccc3n12` (configuration not stated), with “inactive”; and `COc1cnc(-c2ccccn2)nc1Oc1ccc(C(C)(C)C)cc1`, with “inactive”.
`Cc1noc(C)c1CSCC(=O)Nc1nc2ccc(Oc3ccccc3)cc2s1`: the B-score was 8 (active).
To `CC(=O)NNC1=Nc2ccccc2N(C)C(C)C1` (configuration not stated) belongs “inactive”.
To `CCOC(=O)C1(Cc2ccccc2C(F)(F)F)CCN(C(=O)c2cc(C)n(C)n2)CC1` belongs “inactive”.
Then `N#C/C(=C\c1ccc(N2CCOCC2)o1)C(=O)N1CCOCC1`, with 7 (active); and `O=C(Cn1nnc2ccccc2c1=O)Nc1cc(C(F)(F)F)ccc1N1CCOCC1`, with “inactive”; and `CCOC(=O)c1[nH]ncc1CN1CCCC(C(=O)c2ccc(OC)cc2C)C1` (configuration not stated), with “inactive”.
Regarding `COc1ccc(OCCNS(=O)(=O)Cc2ccccc2)cc1`, the B-score result is “inactive”.
Then `Cc1nc(Nc2ccccc2F)c2nnn(Cc3ccccc3Cl)c2n1`, with “inactive”; and `COc1ccc(CCNCc2c(-c3ccccc3)n(C)c3ccccc23)cc1`, with 7 (active); and `COc1ccc(S(=O)(=O)NCCCc2ccccc2)cc1`, with “inactive”.
To `C=CCc1c(C)nc2cc(-c3ccccc3)[nH]n2c1=O` belongs “inactive”.
Then `COc1ccc(/C(=N\O)c2nccc3cc(OC)c(OC)cc23)cc1OC`, with “inactive”.
On to `CC(C)(C)n1nnnc1C(c1cccs1)N(Cc1cccnc1)CC1CCCO1` (configuration not stated), for which the B-score entry is “inactive”.
With `CCOc1ccc(CC(=O)NC2CCN(Cc3ccccc3)CC2)cc1`, the B-score entry is “inactive”.
In the case of `CCOc1ccc(C(=O)NCC(=O)N2CCCCCCC2)cc1OCC`, the B-score result was “inactive”.
Then `Oc1ccccc1C1=NN(c2ccccc2)C(c2ccccc2)C1` (configuration not stated), with 7 (active); and `CC(=O)N/N=C/c1cc2c(cc1[N+](=O)[O-])OCO2`, with “inactive”.
For `C=CCN1CN(S(=O)(=O)c2ccc(OC)cc2)c2nc3ccccc3nc21`, the B-score entry is “inactive”.
Then `Cc1ccc(-c2nn(-c3ccccc3)cc2CN(Cc2ccccc2)C(=O)CCC(=O)O)o1`, with “inactive”.
To `Cc1nnc(-c2ccc(Oc3ccc(C)c(C)c3)c([N+](=O)[O-])c2)o1` belongs “inactive”.
As for `COc1cccc(OCC(O)CNC(=O)c2oc3c(C)c(C)ccc3c2C)c1` (configuration not stated), the B-score result is “inactive”.
To `Cc1ccc(-n2ncc3c2CCCC3NC(=O)c2cnccn2)cc1C` (configuration not stated) belongs “inactive”.
To `CCC(C(=O)OCC(=O)Nc1ccc(C(=O)Nc2ccc(OC)cc2)cc1)c1ccccc1` (configuration not stated) belongs “inactive”; to `N#Cc1c(/N=C/N2CCCC2)oc(-c2ccccc2)c1-c1ccccc1`, 7 (active); to `O=C1/C(=C/c2ccc(F)cc2)SC(=S)N1CCCC(=O)N1CCCCC1CCO` (configuration not stated), “inactive”.
Then `CNC(=S)N1N=C(c2ccccc2)CC1c1ccc(Br)cc1` (configuration not stated), with “inactive”; and `O=C(Cc1cccc2ccccc12)NNC(=O)Nc1ccc(Cl)cc1`, with 6 (active); and `CC(=O)N1CCCc2cc(S(=O)(=O)N3CCCC(C(=O)NCc4ccc(Cl)cc4)C3)ccc21` (configuration not stated), with “inactive”.
Take `Cc1cc(C)cc(NS(=O)(=O)Cc2ccccc2)c1`: the B-score entry is “inactive”.
Regarding `CCOC(=O)N1CCN(CCC(=O)Nc2ccccc2)CC1`, the B-score result is “inactive”.
Then `CC(C)(CCl)C(=O)Nc1ccc(Sc2ccc(F)cc2)cc1`, with 9 (active).
Regarding `CON(C)S(=O)(=O)c1ccc2c(c1)NC(=O)C1CCCN21` (configuration not stated), the B-score result is “inactive”.
Then `COc1ccc(-c2oc3ncnc(NCCCO)c3c2-c2ccc(OC)cc2)cc1`, with “inactive”; and `Cn1nccc1C(=O)NC1CCCc2c1cnn2-c1ccccc1F` (configuration not stated), with 6 (active); and `CCOC(=O)N1CCN(C(=O)C2CCN(Cc3ccc(OC)cc3OC)CC2)CC1`, with “inactive”.
To `CC(C)(C)c1ccc(SCCc2ccncc2)cc1` belongs “inactive”.
To `COc1ccc(/C=C(\NC(=O)c2ccc(OCC(C)C)cc2)C(=O)OCc2ccco2)cc1` belongs “inactive”.
For the compound `CCCOc1ccc(C(=O)C(CCC(CNCC)C(=O)c2ccc(OCCC)cc2)CNCC)cc1` (configuration not stated), the B-score was 6 (active).
To `Cc1ccc(CS(=O)Cc2ccc(C(=O)N3CCOCC3)o2)cc1` (configuration not stated) belongs “inactive”.
Then `c1ccc(-c2ccc3c(c2)NC(C2Nc4cc(-c5ccccc5)ccc4O2)O3)cc1` (configuration not stated), with “inactive”; and `CC(=O)Nc1ccc(S(=O)(=O)N(C)c2ccc(OCC(=O)OCC(=O)N3CCCCC3)cc2)cc1`, with “inactive”.
Take `NC1=NC2(CCCCC2)N(c2ccc(F)cc2F)C(N)=N1`: the B-score result is “inactive”.
Consider `N#Cc1c(Cl)nc(-c2cccnc2)nc1-c1ccccc1`, for which the B-score entry was “inactive”.
For the compound `COC(=O)c1ccc(/C=C2/C(=O)Oc3ccccc32)cc1`, the B-score entry was “inactive”.
To `Cc1nn(C)cc1N1C(=O)c2cccc3c(N)ccc(c23)C1=O` belongs 22 (active); to `CCOc1ccc2ccccc2c1/C=N/NC(=O)c1c(C)cc(C)[nH]c1=O`, “inactive”; to `CC(C)/C=N/NC(=O)c1cc(Br)ccc1O`, “inactive”.
